ChEMBL document CHEMBL2218924, “A broad activity screen in support of a chemogenomic map for kinase signalling research and drug discovery” (Biochem J, 2013)

Molecular target: T1, Serine/threonine-protein kinase Nek3 (Homo sapiens) (UniProt P51956)
T1 sequence (whole entry): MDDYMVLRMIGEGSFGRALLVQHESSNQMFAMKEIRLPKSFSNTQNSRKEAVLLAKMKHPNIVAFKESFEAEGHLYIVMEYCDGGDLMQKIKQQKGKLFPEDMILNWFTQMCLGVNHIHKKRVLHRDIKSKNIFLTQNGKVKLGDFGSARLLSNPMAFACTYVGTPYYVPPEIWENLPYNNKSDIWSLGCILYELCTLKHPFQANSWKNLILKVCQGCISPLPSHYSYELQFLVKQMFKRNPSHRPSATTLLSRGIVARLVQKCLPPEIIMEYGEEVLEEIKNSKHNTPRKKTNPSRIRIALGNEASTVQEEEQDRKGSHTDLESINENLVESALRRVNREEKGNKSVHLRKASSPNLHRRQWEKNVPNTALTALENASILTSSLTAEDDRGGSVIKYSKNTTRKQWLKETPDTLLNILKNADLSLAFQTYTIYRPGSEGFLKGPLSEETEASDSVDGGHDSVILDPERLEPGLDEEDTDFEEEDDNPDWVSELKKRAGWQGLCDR
Details: at 10 µM

**Q.** Which residual activity does the source give for `O=[N+]([O-])/C=C/c1ccc2c(c1)OCO2` here?
**A.** Its residual activity is 107%.

**Q.** For `COc1ccc2c(c[n+](C)c3c4cc5c(cc4ccc23)OCO5)c1OC`, which residual activity is on record?
**A.** Its residual activity is 60%.

**Q.** For `COc1cc(OC)c(/C=C2\C(=O)Nc3ccccc32)c(OC)c1`, which residual activity is on record?
**A.** The residual activity was 96%.

**Q.** Which residual activity does the source give for `CC(C)(C)c1cc(C=C(C#N)C#N)cc(Br)c1O` here?
**A.** The residual activity was 109%.

**Q.** For `O=C1Nc2ccc3ncsc3c2/C1=C/c1c[nH]cn1`, which residual activity is on record?
**A.** The residual activity was 32%.

**Q.** How did the residual activity turn out when `CCn1cnc2c(Nc3cccc(Cl)c3)nc(N[C@@H]3CCCC[C@@H]3N)nc21` was run?
**A.** The residual activity was 81%.

**Q.** `O=C1c2ccccc2-c2nc3nnnn3nc21` was tested. Which residual activity did it give?
**A.** Its residual activity is 102%.

**Q.** For `N/C(=N\[N+](=O)[O-])N/N=C\c1ccc(-c2cccc([N+](=O)[O-])c2)o1`, which residual activity is on record?
**A.** The residual activity was 93%.

**Q.** For `CC(C)[C@H](CO)Nc1nc(Nc2cccc(Cl)c2)c2ncn(C(C)C)c2n1`, which residual activity is on record?
**A.** Its residual activity is 89%.

**Q.** For `COC(=O)[C@@]1(O)C[C@H]2O[C@]1(C)n1c3ccccc3c3c4c(c5c6ccccc6n2c5c31)C(=O)NC4`, which residual activity is on record?
**A.** The residual activity was 53%.

**Q.** How did the residual activity turn out when `CCc1nc(-c2ccc(OC)cc2)[nH]c1-c1ccncc1` was run?
**A.** The residual activity was 106%.

**Q.** Which residual activity does the source give for `COc1cc2ncnc(Nc3ccc(OCc4ccccc4)cc3)c2cc1OC` here?
**A.** The residual activity was 80%.

**Q.** How did the residual activity turn out when `CN[C@@H]1C[C@H]2O[C@@](C)([C@@H]1OC)n1c3ccccc3c3c4c(c5c6ccccc6n2c5c31)C(=O)NC4` was run?
**A.** The residual activity was 67%.

**Q.** For `C[S+]([O-])c1ccc(-c2nc(-c3ccc(F)cc3)c(-c3ccncc3)[nH]2)cc1` (stereo not given), which residual activity is on record?
**A.** The residual activity was 104%.

Molecular target: Serine/threonine-protein kinase tousled-like 2 (Homo sapiens) (UniProt Q86UE8)
Sequence (Q86UE8 whole entry, looked up): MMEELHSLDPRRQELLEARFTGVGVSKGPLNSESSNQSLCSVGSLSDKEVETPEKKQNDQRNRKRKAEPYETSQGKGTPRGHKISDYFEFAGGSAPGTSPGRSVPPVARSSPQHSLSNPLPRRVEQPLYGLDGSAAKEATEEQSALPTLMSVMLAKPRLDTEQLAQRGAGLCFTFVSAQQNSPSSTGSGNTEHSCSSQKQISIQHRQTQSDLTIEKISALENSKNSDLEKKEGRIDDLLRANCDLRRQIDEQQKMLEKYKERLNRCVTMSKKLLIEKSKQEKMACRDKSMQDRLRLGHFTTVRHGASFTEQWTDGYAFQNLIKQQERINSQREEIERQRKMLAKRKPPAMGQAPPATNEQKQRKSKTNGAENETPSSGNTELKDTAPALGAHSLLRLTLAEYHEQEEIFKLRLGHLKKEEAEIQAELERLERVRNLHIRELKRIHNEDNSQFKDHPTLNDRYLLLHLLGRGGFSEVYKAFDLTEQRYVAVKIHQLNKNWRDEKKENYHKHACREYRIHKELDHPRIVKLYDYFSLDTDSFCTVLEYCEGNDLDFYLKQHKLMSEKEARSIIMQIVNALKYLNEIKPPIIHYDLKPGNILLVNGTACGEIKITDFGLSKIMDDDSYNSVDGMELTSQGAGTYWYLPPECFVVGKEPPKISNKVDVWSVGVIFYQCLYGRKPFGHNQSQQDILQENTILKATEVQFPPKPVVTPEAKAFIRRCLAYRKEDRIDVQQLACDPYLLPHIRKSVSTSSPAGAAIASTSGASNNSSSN
Details: at 1 µM

**Q.** For `O=[N+]([O-])/C=C/c1ccc2c(c1)OCO2`, which residual activity is on record?
**A.** The residual activity was 99%.

**Q.** For `COc1ccc2c(c[n+](C)c3c4cc5c(cc4ccc23)OCO5)c1OC`, which residual activity is on record?
**A.** Its residual activity is 95%.

**Q.** With `COc1cc(OC)c(/C=C2\C(=O)Nc3ccccc32)c(OC)c1` as the molecule, how does the residual activity read?
**A.** The residual activity was 91%.

**Q.** With `CC(C)(C)c1cc(C=C(C#N)C#N)cc(Br)c1O` as the molecule, how does the residual activity read?
**A.** The residual activity was 112%.

**Q.** `O=C1Nc2ccc3ncsc3c2/C1=C/c1c[nH]cn1` was tested. Which residual activity did it give?
**A.** The residual activity was 19%.

**Q.** How did the residual activity turn out when `O=c1[nH]c2ccccc2n1C1CCN(Cc2ccc(-c3nc4cc5[nH]cnc5cc4nc3-c3ccccc3)cc2)CC1` was run?
**A.** Its residual activity is 104%.

**Q.** Which residual activity does the source give for `COc1ccc2c(c1)/C(=C/c1cnc[nH]1)C(=O)N2` here?
**A.** The residual activity was 63%.

**Q.** How did the residual activity turn out when `CCn1cnc2c(Nc3cccc(Cl)c3)nc(N[C@@H]3CCCC[C@@H]3N)nc21` was run?
**A.** The residual activity was 31%.

**Q.** How did the residual activity turn out when `N/C(=N\[N+](=O)[O-])N/N=C\c1ccc(-c2cccc([N+](=O)[O-])c2)o1` was run?
**A.** Its residual activity is 95%.

**Q.** Which residual activity does the source give for `CC(C)[C@H](CO)Nc1nc(Nc2cccc(Cl)c2)c2ncn(C(C)C)c2n1` here?
**A.** Its residual activity is 100%.

**Q.** For `COC(=O)[C@@]1(O)C[C@H]2O[C@]1(C)n1c3ccccc3c3c4c(c5c6ccccc6n2c5c31)C(=O)NC4`, which residual activity is on record?
**A.** The residual activity was 1%.

**Q.** For `CCc1nc(-c2ccc(OC)cc2)[nH]c1-c1ccncc1`, which residual activity is on record?
**A.** The residual activity was 107%.

**Q.** Which residual activity does the source give for `COc1cc2ncnc(Nc3ccc(OCc4ccccc4)cc3)c2cc1OC` here?
**A.** The residual activity was 115%.

**Q.** With `O=C1NC(=O)c2c1c1c3ccccc3n3c1c1c2c2ccccc2n1C1CCC3O1` as the molecule, how does the residual activity read?
**A.** The residual activity was 62%.

**Q.** `CN[C@@H]1C[C@H]2O[C@@](C)([C@@H]1OC)n1c3ccccc3c3c4c(c5c6ccccc6n2c5c31)C(=O)NC4` was tested. Which residual activity did it give?
**A.** The residual activity was 1%.

**Q.** How did the residual activity turn out when `C[S+]([O-])c1ccc(-c2nc(-c3ccc(F)cc3)c(-c3ccncc3)[nH]2)cc1` (stereo not given) was run?
**A.** The residual activity was 113%.
